Results reported in PubChem BioAssay AID865 (The Scripps Research Institute Molecular Screening Center, 2007).
Some of the results follow. Values without a mark were called inactive. Calls of active or inactive are those of the source.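 Rule for the calls: active = activation above the screen-wide mean activation plus 3 SD (cut at about 8% in these data); inactive = the rest.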

Assay: nonspecific BLA reporter activation – CHO NFAT-bla cells, FRET readout, counter-screen for GALR2 agonist project, confirmation (AID 865);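 note: 0% = DMSO with PBS wells and 100% = thapsigargin positive control wells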
Conditions: beta-lactamase FRET activation, at 5.6 µM, hits give high values

| Compound | activation |
| --- | --- |
| Cc1ccc(CCC(=O)Nc2ncc(Cc3cc(Cl)ccc3Cl)s2)o1 | 13.5% (active) |
| OC(COc1cccc2ccccc12)CN1CCN(c2ccccn2)CC1 (stereo not given) | 0.34% |
| Cn1c(=O)oc2cc(S(=O)(=O)N3CCC(C(=O)Nc4ccc(OC(F)(F)F)cc4)CC3)ccc21 | 1.18% |
| O=c1oc2cc(O)ccc2cc1-c1ccc(F)cc1 | 7.16% |
| C=CCN(CC=C)S(=O)(=O)c1ccc(C(=O)Nc2nc3c(s2)CCc2ccccc2-3)cc1 | 1.61% |
| C=CCn1c(Oc2ccc(C(=O)OC)cc2)nc2c1c(=O)n(C)c(=O)n2C | -0.9% |
| O=C(NC(=S)Nc1ccc(NC(=O)c2cccs2)cc1)c1ccc([N+](=O)[O-])cc1 | -1.18% |
| COC(=O)c1ccc(NC(=O)C(C)N2C(=O)c3ccccc3C2=O)cc1 (stereo not given) | -1.44% |
| CCOc1ccc(C(O)Cn2c(=N)n(CCN3CCCCC3)c3ccccc32)cc1 (stereo not given) | -2.38% |
| COc1ccccc1N1N=C(c2cccs2)CC1c1ccccc1 (stereo not given) | 6.25% |
| COc1cc(SC#N)ccc1N=Cc1c(C)[nH]n(-c2ccc(C)cc2)c1=O | 9.72% (active) |
| CCCOc1ccc(C(=O)C(CCC(CNCC)C(=O)c2ccc(OCCC)cc2)CNCC)cc1 (stereo not given) | 0.75% |
| Cc1ccc(Cc2c(C)nc3nc(SCC(=O)NCCN4CCOCC4)nn3c2C)cc1 | -0.81% |
| CC(=O)N(Cc1cccs1)C1CCOC(C)(C)C1 (stereo not given) | -3.67% |
| Cc1csc(NC(=O)c2ccc(-c3ccc(Cl)cc3Cl)o2)n1 | 0.5% |
